Measurements from the supplement of paper PMC10849652.
The full data set covers some 7,900 targets. This sample favours those with a hit. About 0.6% of all pairs of compound and target were hits.

Compound: COc1cc2nc(-c3cc(F)ccc3O)nc(N[C@@H]3CNC[C@H]3C(C)(C)O)c2cc1OC
Assay: log2 fold change, soluble protein after heating vs DMSO (PISA); higher = thermal stabilisation; K562 cells, 10 uM, 30 min; active = over 0.2 and 3.5 SD of the protein, either way, in both replicates (recomputed)
In short: (§1)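 Thermal stability values are relative to control samples and come from duplicates. They are expressed as log2 fold changes. For measurement, K562 cells (2×10^6 cells/mL) received 10 μM compound for 30 min, and aliquots were heated for 3 min over 48°C-58°C, pooled, and extracted at 4°C in PBS with 0.5% NP-40. Soluble protein, the supernatant after 21,000xg for 90 min, was quantified by TMTpro 16plex LC-MS/MS with equalised channel sums.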

Chain of UniProt Q6PCB7 (Q6PCB7 whole entry, looked up): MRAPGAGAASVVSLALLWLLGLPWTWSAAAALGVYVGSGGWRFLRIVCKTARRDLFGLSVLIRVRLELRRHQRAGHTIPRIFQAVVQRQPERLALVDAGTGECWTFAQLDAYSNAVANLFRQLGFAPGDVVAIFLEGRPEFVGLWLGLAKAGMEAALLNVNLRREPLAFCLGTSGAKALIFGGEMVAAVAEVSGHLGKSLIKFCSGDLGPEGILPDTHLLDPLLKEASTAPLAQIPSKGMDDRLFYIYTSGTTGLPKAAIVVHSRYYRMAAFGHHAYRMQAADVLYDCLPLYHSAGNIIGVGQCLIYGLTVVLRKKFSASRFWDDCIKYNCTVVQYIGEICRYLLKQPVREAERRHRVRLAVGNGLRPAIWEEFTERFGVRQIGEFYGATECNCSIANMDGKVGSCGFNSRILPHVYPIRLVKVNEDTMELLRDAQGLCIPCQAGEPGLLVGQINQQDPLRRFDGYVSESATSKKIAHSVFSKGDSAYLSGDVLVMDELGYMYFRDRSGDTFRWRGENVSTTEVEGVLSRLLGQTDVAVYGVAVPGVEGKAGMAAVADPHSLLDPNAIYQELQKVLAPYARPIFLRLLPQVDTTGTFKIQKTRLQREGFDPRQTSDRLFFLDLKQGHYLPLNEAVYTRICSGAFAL
Chain of UniProt Q8N357 (Q8N357 whole entry, looked up): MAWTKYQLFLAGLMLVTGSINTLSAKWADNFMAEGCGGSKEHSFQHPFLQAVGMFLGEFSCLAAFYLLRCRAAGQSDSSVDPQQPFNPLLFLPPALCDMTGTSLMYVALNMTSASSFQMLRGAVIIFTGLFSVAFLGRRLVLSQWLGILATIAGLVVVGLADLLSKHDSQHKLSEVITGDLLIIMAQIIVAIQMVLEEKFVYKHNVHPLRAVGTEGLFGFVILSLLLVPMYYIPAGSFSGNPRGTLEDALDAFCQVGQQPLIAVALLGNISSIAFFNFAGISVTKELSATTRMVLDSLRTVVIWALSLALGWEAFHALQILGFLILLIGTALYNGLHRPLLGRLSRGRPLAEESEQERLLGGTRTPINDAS
Chain of UniProt Q6YHU6 (Q6YHU6 whole entry, looked up): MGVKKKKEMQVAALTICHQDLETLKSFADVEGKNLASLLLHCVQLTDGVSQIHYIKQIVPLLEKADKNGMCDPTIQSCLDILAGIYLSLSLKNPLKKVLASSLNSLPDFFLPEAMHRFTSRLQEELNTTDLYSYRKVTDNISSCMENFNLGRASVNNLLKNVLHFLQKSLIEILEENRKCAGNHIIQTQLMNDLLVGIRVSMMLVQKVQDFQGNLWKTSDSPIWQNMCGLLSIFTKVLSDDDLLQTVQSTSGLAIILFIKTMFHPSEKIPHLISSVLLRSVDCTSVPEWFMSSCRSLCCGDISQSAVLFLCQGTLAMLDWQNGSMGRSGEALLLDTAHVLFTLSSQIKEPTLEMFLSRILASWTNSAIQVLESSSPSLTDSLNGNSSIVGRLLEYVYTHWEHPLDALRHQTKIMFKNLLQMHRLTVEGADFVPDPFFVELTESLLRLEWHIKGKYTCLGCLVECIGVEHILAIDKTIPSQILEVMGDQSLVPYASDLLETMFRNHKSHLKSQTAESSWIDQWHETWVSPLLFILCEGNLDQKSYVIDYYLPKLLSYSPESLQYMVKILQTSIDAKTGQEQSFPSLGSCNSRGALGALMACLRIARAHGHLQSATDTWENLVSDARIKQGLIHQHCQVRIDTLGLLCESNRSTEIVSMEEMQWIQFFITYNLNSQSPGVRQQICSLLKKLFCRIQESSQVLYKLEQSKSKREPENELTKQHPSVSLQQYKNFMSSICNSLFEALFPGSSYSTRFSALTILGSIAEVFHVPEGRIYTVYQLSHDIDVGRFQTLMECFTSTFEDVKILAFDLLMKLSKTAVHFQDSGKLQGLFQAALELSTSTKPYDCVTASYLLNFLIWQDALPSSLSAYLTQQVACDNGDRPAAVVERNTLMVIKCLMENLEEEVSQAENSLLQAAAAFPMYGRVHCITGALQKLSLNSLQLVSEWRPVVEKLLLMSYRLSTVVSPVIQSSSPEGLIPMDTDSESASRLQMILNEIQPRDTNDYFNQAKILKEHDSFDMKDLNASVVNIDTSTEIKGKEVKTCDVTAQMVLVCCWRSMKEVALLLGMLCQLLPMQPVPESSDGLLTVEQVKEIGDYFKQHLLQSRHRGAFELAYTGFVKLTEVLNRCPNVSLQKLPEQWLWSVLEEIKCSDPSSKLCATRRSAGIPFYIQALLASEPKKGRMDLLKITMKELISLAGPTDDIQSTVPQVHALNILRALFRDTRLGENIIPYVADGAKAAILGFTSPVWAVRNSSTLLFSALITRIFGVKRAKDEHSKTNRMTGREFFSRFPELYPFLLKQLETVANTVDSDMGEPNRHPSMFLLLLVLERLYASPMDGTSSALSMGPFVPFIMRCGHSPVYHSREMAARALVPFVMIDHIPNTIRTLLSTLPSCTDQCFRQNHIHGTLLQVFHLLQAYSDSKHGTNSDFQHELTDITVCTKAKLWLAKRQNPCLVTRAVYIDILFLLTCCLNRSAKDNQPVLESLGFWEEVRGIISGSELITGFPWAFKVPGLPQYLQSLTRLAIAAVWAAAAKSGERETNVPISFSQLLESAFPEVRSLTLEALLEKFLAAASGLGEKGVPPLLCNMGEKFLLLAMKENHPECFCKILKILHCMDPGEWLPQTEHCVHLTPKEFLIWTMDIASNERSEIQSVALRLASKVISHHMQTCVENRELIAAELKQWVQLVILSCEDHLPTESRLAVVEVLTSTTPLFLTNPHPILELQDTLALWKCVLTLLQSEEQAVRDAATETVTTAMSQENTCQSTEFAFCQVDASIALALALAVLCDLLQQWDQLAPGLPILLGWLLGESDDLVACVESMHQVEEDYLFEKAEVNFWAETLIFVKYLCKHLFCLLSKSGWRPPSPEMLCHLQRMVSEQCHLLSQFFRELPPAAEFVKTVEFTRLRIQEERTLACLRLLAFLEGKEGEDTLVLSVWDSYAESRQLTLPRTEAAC
Chain of UniProt Q8N5G0 (Q8N5G0 whole entry, looked up): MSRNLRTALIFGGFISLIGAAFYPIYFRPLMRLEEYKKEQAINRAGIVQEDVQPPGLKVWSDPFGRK
Chain of UniProt Q9NRS6 (Q9NRS6 whole entry, looked up): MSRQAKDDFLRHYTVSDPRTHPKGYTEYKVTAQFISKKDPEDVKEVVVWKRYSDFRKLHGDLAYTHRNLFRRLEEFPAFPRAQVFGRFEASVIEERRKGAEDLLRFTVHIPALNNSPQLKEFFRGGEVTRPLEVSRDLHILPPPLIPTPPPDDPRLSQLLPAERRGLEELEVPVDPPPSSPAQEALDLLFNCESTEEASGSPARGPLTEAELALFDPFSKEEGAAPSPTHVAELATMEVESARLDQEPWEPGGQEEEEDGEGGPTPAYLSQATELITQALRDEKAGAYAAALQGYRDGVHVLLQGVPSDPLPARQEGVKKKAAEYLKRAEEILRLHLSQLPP
Chain of UniProt Q9Y6J9 (Q9Y6J9 whole entry, looked up): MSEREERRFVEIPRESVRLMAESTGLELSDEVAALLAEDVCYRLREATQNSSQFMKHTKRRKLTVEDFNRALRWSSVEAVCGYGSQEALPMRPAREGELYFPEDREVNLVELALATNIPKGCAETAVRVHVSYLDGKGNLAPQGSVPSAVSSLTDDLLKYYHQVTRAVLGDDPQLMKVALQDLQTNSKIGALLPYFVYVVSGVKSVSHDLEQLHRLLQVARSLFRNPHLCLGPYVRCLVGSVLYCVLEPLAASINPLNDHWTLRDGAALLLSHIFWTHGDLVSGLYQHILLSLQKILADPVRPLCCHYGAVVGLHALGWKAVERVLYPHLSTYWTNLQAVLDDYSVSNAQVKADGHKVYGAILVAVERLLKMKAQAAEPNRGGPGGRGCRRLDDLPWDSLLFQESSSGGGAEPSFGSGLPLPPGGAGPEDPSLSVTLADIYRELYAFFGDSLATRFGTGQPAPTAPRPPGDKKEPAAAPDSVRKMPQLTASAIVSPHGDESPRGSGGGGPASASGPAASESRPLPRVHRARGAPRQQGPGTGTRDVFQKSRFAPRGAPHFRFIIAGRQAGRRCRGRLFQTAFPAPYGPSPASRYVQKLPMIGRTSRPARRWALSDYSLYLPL
Chain of UniProt Q15527 (Q15527 whole entry, looked up): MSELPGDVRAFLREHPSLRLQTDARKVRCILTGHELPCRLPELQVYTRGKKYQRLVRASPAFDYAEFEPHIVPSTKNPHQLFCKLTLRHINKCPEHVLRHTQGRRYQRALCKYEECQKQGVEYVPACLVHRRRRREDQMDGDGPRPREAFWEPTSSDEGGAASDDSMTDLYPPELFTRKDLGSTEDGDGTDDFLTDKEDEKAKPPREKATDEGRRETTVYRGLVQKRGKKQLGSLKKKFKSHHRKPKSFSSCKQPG
Chain of UniProt Q8NEW0 (Q8NEW0 whole entry, looked up): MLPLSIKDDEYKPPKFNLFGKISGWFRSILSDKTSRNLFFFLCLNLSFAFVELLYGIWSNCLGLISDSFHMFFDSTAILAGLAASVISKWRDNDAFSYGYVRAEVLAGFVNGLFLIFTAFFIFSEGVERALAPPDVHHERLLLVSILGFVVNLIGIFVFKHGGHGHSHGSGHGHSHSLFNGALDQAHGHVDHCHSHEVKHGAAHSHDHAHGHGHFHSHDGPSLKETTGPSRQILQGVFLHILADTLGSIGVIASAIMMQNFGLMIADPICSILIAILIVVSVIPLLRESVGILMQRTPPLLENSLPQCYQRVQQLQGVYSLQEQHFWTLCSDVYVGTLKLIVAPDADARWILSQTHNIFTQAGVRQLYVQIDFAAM
Chain of UniProt Q15005 (Q15005 whole entry, looked up): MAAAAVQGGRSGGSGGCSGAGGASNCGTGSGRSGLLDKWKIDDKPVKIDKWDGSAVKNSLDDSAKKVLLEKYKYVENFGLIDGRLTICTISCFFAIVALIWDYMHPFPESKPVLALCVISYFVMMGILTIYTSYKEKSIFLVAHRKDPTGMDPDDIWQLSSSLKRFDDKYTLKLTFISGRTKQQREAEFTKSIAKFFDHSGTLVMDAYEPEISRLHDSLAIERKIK
Chain of UniProt Q9Y5J6 (Q9Y5J6 whole entry, looked up): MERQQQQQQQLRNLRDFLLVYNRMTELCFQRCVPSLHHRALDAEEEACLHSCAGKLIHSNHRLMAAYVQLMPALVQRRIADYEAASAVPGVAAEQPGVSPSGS

log2 fold change, inactive:
SLC35F6 (UniProt Q8N357) 0.033
SLC27A1 (UniProt Q6PCB7) 0.069
SRSF6 (UniProt Q13247) -0.134
TATDN2 (UniProt Q93075) -0.015
TENT5C (UniProt Q5VWP2) 0.075
TMBIM1 (UniProt Q969X1) -0.254
SNRNP40 (UniProt Q96DI7) 0.191
SPART (UniProt Q8N0X7) 0.067
SRSF4 (UniProt Q08170) -0.04
SNX1 (UniProt Q13596) -0.063
THADA (UniProt Q6YHU6) -0.03
TACC2 (UniProt O95359) 0.01
SRFBP1 (UniProt Q8NEF9) 0.306
STARD3 (UniProt Q14849) 0.038
SNX15 (UniProt Q9NRS6) 0.019
SRCAP (UniProt Q6ZRS2) -0.067
THYN1 (UniProt Q9P016) 0.035
SURF2 (UniProt Q15527) 0.023
TANGO6 (UniProt Q9C0B7) -0.015
SPCS2 (UniProt Q15005) 0.092
STAM2 (UniProt O75886) 0.001
TM7SF3 (UniProt Q9NS93) 0.101
TIMM10B (UniProt Q9Y5J6) 0.048
TLK1 (UniProt Q9UKI8) -0.029
SLC30A7 (UniProt Q8NEW0) 0.088
TAF6L (UniProt Q9Y6J9) 0.166
STX7 (UniProt O15400) 0.013
TARS2 (UniProt Q9BW92) 0.044
SUPT5H (UniProt O00267) 0.058
SMIM20 isoform 2 (UniProt Q8N5G0) 0.024
TANK (UniProt Q92844) 0.097

log2 fold change, active:
SP100 isoform 4 (UniProt P23497) -0.242

Compound: COc1cc2ncnc(Nc3ccc(F)c(Cl)c3)c2cc1OCCCN1CCOCC1 [gefitinib]
Assay: as above
In short: as §1

log2 fold change, inactive:
SLC44A2 isoform 2 (UniProt Q8IWA5) 0.002
STK38L (UniProt Q9Y2H1) 0.029
SLC35F6 (UniProt Q8N357) 0
SLC27A1 (UniProt Q6PCB7) 0.016
SRSF6 (UniProt Q13247) 0.033
TATDN2 (UniProt Q93075) -0.037
TENT5C (UniProt Q5VWP2) 0.002
TMBIM1 (UniProt Q969X1) -0.004
SNRNP40 (UniProt Q96DI7) -0.052
SPART (UniProt Q8N0X7) 0.054
SRSF4 (UniProt Q08170) -0.014
SNX1 (UniProt Q13596) -0.165
THADA (UniProt Q6YHU6) -0.031
TACC2 (UniProt O95359) -0.027
SRFBP1 (UniProt Q8NEF9) 0.06
SYNE1 (UniProt Q8NF91) 0.049
STARD3 (UniProt Q14849) 0.075
SNX15 (UniProt Q9NRS6) 0.126
SRCAP (UniProt Q6ZRS2) 0.198
THYN1 (UniProt Q9P016) 0.028
SURF2 (UniProt Q15527) 0.028
TANGO6 (UniProt Q9C0B7) -0.049
SPCS2 (UniProt Q15005) 0.03
STAM2 (UniProt O75886) 0.002
SP100 isoform 4 (UniProt P23497) 0.024
TM7SF3 (UniProt Q9NS93) -0.066
TIMM10B (UniProt Q9Y5J6) 0.022
TLK1 (UniProt Q9UKI8) 0.006
SLC30A7 (UniProt Q8NEW0) 0.017
TAF6L (UniProt Q9Y6J9) 0.054
SLC35B1 isoform 2 (UniProt P78383) -0.022
STX7 (UniProt O15400) -0.01
TARS2 (UniProt Q9BW92) -0.023
SUPT5H (UniProt O00267) 0.028
SMIM20 isoform 2 (UniProt Q8N5G0) 0.057
TANK (UniProt Q92844) -0.032

Compound: COc1cccc2cc(-c3nc([C@H]4CC[C@H](C(=O)O)CC4)n4ncnc(N)c34)[nH]c12
Assay: as above
In short: as §1

log2 fold change, inactive:
SLC44A2 isoform 2 (UniProt Q8IWA5) 0.057
STK38L (UniProt Q9Y2H1) -0.064
SLC35F6 (UniProt Q8N357) 0.037
SLC27A1 (UniProt Q6PCB7) -0.031
SRSF6 (UniProt Q13247) -0.032
TENT5C (UniProt Q5VWP2) -0.021
TMBIM1 (UniProt Q969X1) 0.088
SNRNP40 (UniProt Q96DI7) 0.025
SPART (UniProt Q8N0X7) -0.028
SRSF4 (UniProt Q08170) -0.089
SMDT1 (UniProt Q9H4I9) 0.014
SNX1 (UniProt Q13596) 0
THADA (UniProt Q6YHU6) 0.014
TACC2 (UniProt O95359) 0.011
SRFBP1 (UniProt Q8NEF9) -0.072
SYNE1 (UniProt Q8NF91) 0.084
STARD3 (UniProt Q14849) 0.035
SNX15 (UniProt Q9NRS6) 0.032
SRCAP (UniProt Q6ZRS2) 0.062
THYN1 (UniProt Q9P016) -0.007
SURF2 (UniProt Q15527) -0.034
TANGO6 (UniProt Q9C0B7) -0.036
SPCS2 (UniProt Q15005) -0.021
STAM2 (UniProt O75886) -0.066
SP100 isoform 4 (UniProt P23497) 0.036
TM7SF3 (UniProt Q9NS93) 0.248
TIMM10B (UniProt Q9Y5J6) 0.143
TLK1 (UniProt Q9UKI8) 0.064
SLC30A7 (UniProt Q8NEW0) 0.184
TAF6L (UniProt Q9Y6J9) 0.038
SLC35B1 isoform 2 (UniProt P78383) 0.129
STX7 (UniProt O15400) 0.045
TARS2 (UniProt Q9BW92) 0.041
SUPT5H (UniProt O00267) 0.027
SMIM20 isoform 2 (UniProt Q8N5G0) 0.091
TANK (UniProt Q92844) 0.048
